Measured values taken from PubChem BioAssay (Tox21).
Records with an inconclusive call do not appear. A number with no mark means an inactive call. Calls come from the whole dose curve; as a rule, active = well fitted inhibition curve with a large enough effect in the repeat runs; inconclusive = weak or mixed curves; inactive = flat fitted curve, though single readings scatter.

What follows are compounds tested against Voltage-gated inwardly rectifying potassium channel KCNH2 (Homo sapiens) (UniProt Q12809) (assay: Human Ether-a-go-go-Related Gene (hERG) channel small molecule antagonists: fluorescence cell-based qHTS assay (AID 1671200;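 note: hERG-expressing U2OS cells given a thallium stimulus after FluxOR II dye loading; nearly all actives have a fitted effect of over 50% in size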)). Conditions: hERG-U2OS cells, FluxOR thallium flux fluorescence; series mostly up to 76.8 µM; activity change, negative = inhibition: at the top concentration.
Outline: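 Kinetic two-minute fluorescence traces, sampled at 1 s, were collected following thallium stimulus of U2OS cells (1000 per well) that had been cultured overnight at 37 C and loaded with FluxOR II.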
% is set by controls: 0 for no effect and ±100 for the full control effect.

Voltage-gated inwardly rectifying potassium channel KCNH2 (Homo sapiens), sequence (Q12809 whole entry, looked up): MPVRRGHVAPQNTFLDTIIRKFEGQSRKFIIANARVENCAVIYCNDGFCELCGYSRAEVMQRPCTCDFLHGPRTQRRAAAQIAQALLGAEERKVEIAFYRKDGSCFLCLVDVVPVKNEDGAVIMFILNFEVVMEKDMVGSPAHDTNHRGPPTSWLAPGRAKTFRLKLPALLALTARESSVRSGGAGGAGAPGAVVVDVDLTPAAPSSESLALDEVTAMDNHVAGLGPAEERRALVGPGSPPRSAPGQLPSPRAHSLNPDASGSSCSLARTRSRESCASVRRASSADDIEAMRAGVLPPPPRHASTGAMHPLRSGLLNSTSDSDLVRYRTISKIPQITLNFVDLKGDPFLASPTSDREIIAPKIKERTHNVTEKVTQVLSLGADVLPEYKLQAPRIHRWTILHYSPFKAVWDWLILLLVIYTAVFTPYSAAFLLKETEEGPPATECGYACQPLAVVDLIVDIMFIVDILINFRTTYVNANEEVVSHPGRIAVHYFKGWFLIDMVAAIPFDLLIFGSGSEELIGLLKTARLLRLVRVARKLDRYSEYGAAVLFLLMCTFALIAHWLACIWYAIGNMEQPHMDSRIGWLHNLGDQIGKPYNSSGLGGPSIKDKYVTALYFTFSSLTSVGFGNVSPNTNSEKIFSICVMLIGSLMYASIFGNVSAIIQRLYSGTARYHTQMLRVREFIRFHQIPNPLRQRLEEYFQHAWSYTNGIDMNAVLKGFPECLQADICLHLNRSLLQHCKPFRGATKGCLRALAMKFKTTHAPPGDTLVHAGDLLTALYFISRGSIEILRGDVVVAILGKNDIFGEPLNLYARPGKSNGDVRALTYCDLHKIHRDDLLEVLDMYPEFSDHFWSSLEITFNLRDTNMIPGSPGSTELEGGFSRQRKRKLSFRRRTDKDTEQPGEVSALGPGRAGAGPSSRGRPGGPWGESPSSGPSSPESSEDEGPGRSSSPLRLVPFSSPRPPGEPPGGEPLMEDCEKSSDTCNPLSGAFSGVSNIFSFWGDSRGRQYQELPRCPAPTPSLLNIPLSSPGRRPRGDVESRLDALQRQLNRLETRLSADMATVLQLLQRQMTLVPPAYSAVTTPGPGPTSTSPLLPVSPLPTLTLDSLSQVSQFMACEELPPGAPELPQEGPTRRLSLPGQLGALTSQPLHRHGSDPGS

In order of falling “activity change, negative = inhibition” value:
1. O=C(O)Cc1ccccc1Oc1ccc(Cl)cc1Cl  7.06% [at 35.3 µM]
2. CC(=O)c1ccc(O)c(C(N)=O)c1  6.1% [at 35.3 µM]
3. CC(C)(C)NCC(O)COc1cccc2c1CCC(=O)N2 (stereo not drawn)  5.56% [at 35.3 µM]
4. CO/N=C(\C(=O)O)c1csc(NC(=O)CCl)n1  3.9% [at 35.3 µM]
5. CC(=O)Nc1ccc(S(=O)(=O)Nc2cc(C)on2)cc1  1.88% [at 35.3 µM]
6. CCOC(=O)[C@H](CCc1ccccc1)N[C@H]1CS[C@H](c2cccs2)CN(CC(=O)O)C1=O  1.18% [at 35.3 µM]
7. Cc1cc2c(cc1CC(=O)c1sccc1S(=O)(=O)Nc1onc(C)c1Cl)OCO2  0.13% [at 35.3 µM]
8. COC(=O)c1ccc(NC(C)=O)cc1OC  -2.27% [at 35.3 µM]
9. COCCCOc1cc(C[C@@H](C[C@H](N)[C@@H](O)C[C@H](C(=O)NCC(C)(C)C(N)=O)C(C)C)C(C)C)ccc1OC  -6.12% [at 35.3 µM]

In order of rising “activity change, negative = inhibition” value:
1. CCCCCCC(=O)c1ccccc1  -20.8%
2. O=C(O)CCCCCCCCCC(=O)O  -8.32%
3. C/C(Cl)=C/CCl  -5.21%
4. C/C=C/C(=O)CCCC  -4.48%
5. CC(=O)OC/C=C(/C)CCC=C(C)C  -3.3%
6. C[Si](C)(C)O[Si](O)(O)O  -2.19%
7. CCCC(=O)OC  -1.88%
8. CCOC(=O)CC  -1.84%
9. COCc1nnc(-c2ccc[n+]([O-])c2)n1-c1c(Cl)c(Cl)cc2[nH]c(=O)c(=O)[nH]c12  -1.28%
10. CCCC(=O)C(CC)Sc1ccoc1C (stereo not drawn)  0.364%
11. Cc1ccc(Br)cc1  0.982%
12. CC(O)C(CO)C(C)O (stereo not drawn)  1.25%
13. COc1ccc(Cl)cc1C  1.39%
14. CCCCS  1.47%
15. C=CC(=O)CC  1.57%
16. CC(C)C[P+](C)(CC(C)C)CC(C)C  1.63%
17. CCOC(=O)c1ccc(N(C)C)cc1  1.7%
18. Clc1cc(Cl)c(Cl)c(Cl)c1Cl  2.29%
19. Cc1cc(O)c(Cl)cc1C  2.31%
20. c1coc(Cn2cccc2)c1  2.38%
21. Cc1ccccc1C#N  2.75%
22. NNC(=O)OCc1ccccc1  3.33%
23. Cc1ccc2cccnc2c1  3.51%
24. CCCc1ccc(O)c(OC)c1  3.8%
25. CCC(=O)OCCOc1ccccc1  4.26%
26. Cc1cc(C)c(N)c(Cl)c1  5.05%
27. COC(C)(C)CC(C)=O  6.26%
28. CCCCC(CC)COC(=O)CC#N (stereo not drawn)  6.7%

`CCCCCCCCCCCCCCCCN(C)C` was tested, and the activity change, negative = inhibition was -6.11% [at 6.97 µM].
